Our source for the Percent Effect values is ChEMBL document CHEMBL3988442, “University of Dundee, Small-Polar-MMV Screening Library” (2021).

This assay has as its target Shiga toxin 2 (Escherichia coli O157:H7) (UniProt P09385+P09386). The assay is described as follows: E. coli 0.157:H7 Shiga Toxin SOP - stx2 screening assay. It counts as functional. Details: scale not given: direction of the effect not stated beside the values. The note with it: 30 µM.
`O=C(NCCC(=O)N1CCCCCC1)c1c(O)cc(F)cc1F`: the Percent Effect was -11.1%.
For the compound `Cn1nnc2c1CCN(Cc1nccs1)C2COCc1ccccc1` (stereo not given), the Percent Effect is -58%.
As to `CN(CCCOc1ccc(F)cc1)Cc1nc2c(cnn2C)c(=O)[nH]1`, the Percent Effect came out at 26.6%.
The result for `Cc1cc(-c2cnc(N3CCNC(=O)C3)nc2-c2ccc(C)o2)on1` reads -18.2%; that for `COc1ccccc1NC(=O)NCC(O)(c1ccccc1)C1CC1` (stereo not given), -12.2%; that for `CN1CC[C@H](c2ccccc2)[C@@H]2[C@H]1CCCCN2C(=O)c1cnccn1`, 3.52%.
`CCN(C(=O)c1ccc(-n2ncc(C#N)c2N)cc1)C1CCCC1`: the Percent Effect came to 6.02%.
As for `O=C(CN1CCCC1Cn1cncn1)NCCOc1cccc(F)c1` (stereo not given), the Percent Effect is 18.7%.
As for `O=C(c1cnc(-c2ccco2)s1)N1CCCC1Cn1cccn1` (stereo not given), the Percent Effect is -4.37%.
As for `Cc1nc(C2(NCC(=O)NCCc3cccs3)CCCC2)no1`, the Percent Effect is 8.44%.
`Cc1nc(N)cc(C2CN(C(=O)c3ccn(C)n3)CCO2)n1` (stereo not given): the Percent Effect stood at 3.51%.
On to `O=C(NCCCNC(=O)c1cccc(O)c1)NCc1ccccc1F`, for which the Percent Effect was -41.9%.
As to `Cc1cc(-c2nn(C)c(Cl)c2CN2CCOCC2CC(=O)O)no1` (stereo not given), the Percent Effect was found to be 19.9%.
In the case of `Cc1nn(C)c(C)c1C1CCCN1C(=O)c1ccc(NC2CC2)nc1` (stereo not given), the Percent Effect is -36.7%.
The result for `CC(C)NC(=O)N1CC[C@@H]2CN(Cc3ccccc3)S(=O)(=O)[C@@H]2CC1` reads -5.27%; that for `Cc1ccc(S(=O)(=O)Nc2ccc(-n3cccc3C(=O)O)c(C)c2)s1`, 18.8%; that for `CN1CCC(C(=O)NCc2nncn2-c2ccccc2)CC1=O` (stereo not given), 18.1%.
For `O=C(c1cccc(=O)[nH]1)N(Cc1ccsc1)CC1CCCO1` (stereo not given), the Percent Effect is -11.1%.
The result for `O=C1C(NCc2nnc3n2CCCC3)CCCN1c1cccc(F)c1` (stereo not given) reads -64.6%; that for `CCS(=O)(=O)CC(=O)NC(c1ccccc1)C1CCCCC1` (stereo not given), 7.43%.
Regarding `CC(C)c1nnc2ccc(N3CCC(C(N)=O)CC3)nn12`, the Percent Effect is -20.5%.
On to `Cc1cnn(C2CCCN(C(=O)c3sccc3-n3cnnn3)C2)c1` (stereo not given), for which the Percent Effect was -40.9%.
The result for `CC(C)C(C(=O)N1CCN(Cc2ccncc2)CC1)n1cncn1` (stereo not given) reads -21.4%; that for `CC1CN(c2ccc(CNC(=O)c3ccn(C)c(=O)c3)cn2)CCO1` (stereo not given), -19.6%; that for `O=C(CC1CCCCC1)N1CCN(C(=O)NCc2ccccn2)CC1`, 20.8%.
As to `CC(C)(C)NC(=O)CNC(=O)CCc1ccccc1Br`, the Percent Effect was -3.39%.
On to `Cc1sc(NC(=O)CN(C)S(C)(=O)=O)c(C#N)c1C`, for which the Percent Effect is -4.6%.
The result for `CCC(=O)Nc1ccc2c(c1)CN(C(=O)c1ccco1)CC2` reads -43.9%; that for `CCCc1noc(CN2CCCC2c2ccsc2)n1` (stereo not given), 0.761%.
For the compound `CC(C)n1ncc2c1NC(=O)CC21C(=O)Nc2c(Cl)cccc21` (stereo not given), the Percent Effect was -7.34%.
Take `CS(=O)(=O)NC1CCCN(C(=O)NCc2cc[nH]n2)C1` (stereo not given): the Percent Effect amounted to 2.05%.
With `CC(c1cccc(S(N)(=O)=O)c1)N(C)CCOc1ccccc1` (stereo not given), the Percent Effect is -29.3%.
In the case of `CCCc1nc(CN2CCN(Cc3noc(CCC)n3)CC2)no1`, the Percent Effect was -39.2%.
The result for `CCn1ccnc1CN1CCC(CCC(=O)Nc2ccccc2Cl)CC1` reads -30.9%; that for `COCCNC(=O)C(C)n1cc(Br)cn1` (stereo not given), -44.4%; that for `Fc1cccnc1OC[C@@]12CCO[C@@H]1CCN(CC1CCOCC1)C2`, 1.39%.
The result for `CC(C)c1nn(C)c(Cl)c1CNCC(O)c1cccc(F)c1` (stereo not given) reads 10.3%; that for `Cc1ccoc1C(=O)NC1CCN(Cc2csc3c(F)cccc23)CC1`, -64.2%.
The result for `CC(=O)N1N=C(c2ccccc2)OC1C(=O)NCCc1cccc(Cl)c1` (stereo not given) reads 19.6%.
Regarding `O=C(CSCC1CC1)N1CCCC(c2nccn2Cc2ccncc2)C1` (stereo not given), the Percent Effect came to 6.34%.
